# Laboratory results taken from article PMC4336329 (PLoS ONE, 2015).
# Hit rate of the full screen: of about 310,000 compounds, about 2,200 (0.71%) showed an effect of 50% or more. The effect is printed as a negative number. Many of the other results were omitted from the sample, so strong results are more common in it than they were.
# Target: human ether-à-go-go-related gene (hERG) potassium channel (human, UniProt Q12809)
# Experiment: primary screen, population patch clamp on CHO cells stably expressing hERG; higher = less effect of the substance
# Chain of human ether-à-go-go-related gene (hERG) potassium channel (Q12809 whole entry, looked up): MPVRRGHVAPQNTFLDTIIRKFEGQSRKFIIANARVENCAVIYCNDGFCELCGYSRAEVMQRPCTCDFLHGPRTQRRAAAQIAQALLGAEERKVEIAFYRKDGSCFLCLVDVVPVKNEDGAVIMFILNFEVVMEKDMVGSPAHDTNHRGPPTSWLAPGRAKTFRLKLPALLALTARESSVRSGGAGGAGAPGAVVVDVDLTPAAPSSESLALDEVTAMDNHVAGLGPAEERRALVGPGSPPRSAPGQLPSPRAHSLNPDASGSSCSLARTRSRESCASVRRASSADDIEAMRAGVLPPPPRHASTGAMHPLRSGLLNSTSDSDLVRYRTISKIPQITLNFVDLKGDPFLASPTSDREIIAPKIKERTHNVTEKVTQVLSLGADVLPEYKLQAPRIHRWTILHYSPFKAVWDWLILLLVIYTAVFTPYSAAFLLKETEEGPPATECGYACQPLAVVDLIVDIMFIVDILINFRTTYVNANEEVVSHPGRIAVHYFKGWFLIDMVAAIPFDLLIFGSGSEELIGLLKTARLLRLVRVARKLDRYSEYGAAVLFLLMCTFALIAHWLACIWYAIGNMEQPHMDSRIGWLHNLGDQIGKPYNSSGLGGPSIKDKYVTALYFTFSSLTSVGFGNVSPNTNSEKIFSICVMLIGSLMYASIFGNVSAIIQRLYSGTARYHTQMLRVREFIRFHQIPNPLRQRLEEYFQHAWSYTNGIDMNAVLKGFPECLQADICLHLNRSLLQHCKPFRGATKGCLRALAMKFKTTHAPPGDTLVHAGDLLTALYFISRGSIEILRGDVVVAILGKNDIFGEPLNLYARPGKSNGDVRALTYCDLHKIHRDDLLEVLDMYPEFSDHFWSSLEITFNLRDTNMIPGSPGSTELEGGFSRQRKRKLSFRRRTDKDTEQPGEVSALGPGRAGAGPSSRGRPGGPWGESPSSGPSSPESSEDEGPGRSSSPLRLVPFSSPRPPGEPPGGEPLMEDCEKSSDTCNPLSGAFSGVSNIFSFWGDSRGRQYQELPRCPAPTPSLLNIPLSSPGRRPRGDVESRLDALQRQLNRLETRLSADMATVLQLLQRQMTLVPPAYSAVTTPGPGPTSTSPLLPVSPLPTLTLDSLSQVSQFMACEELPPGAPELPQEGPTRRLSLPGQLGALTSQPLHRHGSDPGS
row,Compound,"hERG current change (%, negative = inhibition) at 1uM"
1,Cn1c(CCN2CCCCC2)nc2cc(NS(=O)(=O)c3ccc(Cl)cc3)ccc21,-59.1%
2,COc1ccc(-n2ncc3c2CC(C)(C)CC3NC(=O)CCn2cncn2)cc1 (stereo not drawn),-5.06%
3,Cc1ccc(N2C(=O)C3CC(c4ccccc4)=C4C5C=CC(C6C(=O)N(c7ccc(C)cc7)C(=O)C56)C4C3C2=O)cc1 (stereo not drawn),-74.5%
4,COc1ccc(CN2CCN(Cc3ccc(C(F)(F)F)cc3)CC2)c(OC)c1.O=C(O)C(=O)O,-66.6%
5,O=C(CCNC(=O)c1ccccc1Cl)NCC1CCCO1 (stereo not drawn),-9.04%
6,COc1ccc(-c2cc(-c3ccco3)[nH]c(=O)c2C#N)cc1OC,13.5%
7,Cc1cccc2sc(N(CCCN(C)C)C(=O)c3ccco3)nc12.Cl,-54.8%
8,Cn1c(=O)[nH]c(=O)c2c1nc(N1CCCCCC1)n2CCSc1nc2ccccc2o1,7.86%
9,CCNC(=S)N1CCN(Cc2ccccc2)CC1.O=C(O)C(=O)O,-7.37%
10,O=C(NCCNC(=O)c1cc(OCC(F)(F)F)ccc1OCC(F)(F)F)Nc1ccccc1,-15%
11,CC(C)(C)c1cc(C(=O)NN)n(Cc2ccc(Cl)cc2Cl)n1,16.3%
12,Cc1ccc2nc3c(c(N)c2c1)CCN3c1ccccc1.O=C(O)C(=O)O,-2.46%
13,Cc1cccc(Cn2c(=O)n(CCCC(=O)NCc3ccco3)c(=O)c3ccccc32)c1,-4.67%
14,Cc1ccc2[nH]c3c(=O)n(CCN4CCNCC4)cnc3c2c1,18.5%
15,COc1ccc(C(=O)NC(=S)Nc2ccc(S(=O)(=O)Nc3cc(OC)nc(OC)n3)cc2)cc1,13.7%
16,O=C(NCC1CCCN(Cc2ccc3nonc3c2)C1)c1ccc(F)cc1 (stereo not drawn),-13.9%
17,Cc1cccc(C)c1OCC(O)CN1CCN(c2ccccn2)CC1 (stereo not drawn),-1.11%
18,Cc1ccc(NC(=O)Cc2ccc([N+](=O)[O-])cc2)c(Br)c1,5.32%
19,Cc1cccn2c(=O)c3cc(C(=O)NCc4cccnc4)c(=N)n(CC4CCCO4)c3nc12 (stereo not drawn),-78.5%
20,CCC(NC(=O)Cc1c(C)c2ccc(OC)c(C)c2oc1=O)C(=O)NC(Cc1ccc(Cl)cc1)C(=O)O (stereo not drawn),0.501%
21,Cc1ccccc1C(=O)Nc1ccnn1C1CCN(Cc2ccncc2)CC1,-3.47%
22,COc1ccc(N2CCc3c(C)nc4c(OC)cc(OC)cc4c32)cc1,-52.7%
23,Cc1ccc(Cn2c(SCC(=O)N(C)C3CCS(=O)(=O)C3)nc3ccccc3c2=O)cc1 (stereo not drawn),-41.9%

row,Compound,"hERG current change (%, negative = inhibition) at 1uM"
1,CN1CCN(c2ccc(NC(=O)c3cc4ccccc4o3)cc2)CC1,-14.8%
2,O=C(c1cc2ccccc2oc1=O)N1CCN(C(=O)C2CCCO2)CC1 (stereo not drawn),4.25%
3,Cc1noc(C)c1CSCC(=O)N1CCN(c2ccc([N+](=O)[O-])cc2)CC1,-83.4%
4,COc1ccc(-c2cc(-c3ccc(C)cc3)nc(SCc3nnc(-c4ccccc4)o3)c2C#N)cc1OC,8.98%
5,CCOC(=O)N1CCN(C(C)C(=O)c2c[nH]c3ccccc23)CC1 (stereo not drawn),-0.111%
6,CCOC(=O)c1cnc2c(OC)cccc2c1NCc1cccnc1,-68.1%
7,CS(=O)(=O)c1ccc(-n2nnc3ccccc32)c([N+](=O)[O-])c1,10.8%
8,CCOc1cccc2sc(N(CCCN(C)C)C(=O)Cc3ccccc3)nc12.Cl,-83.7%
9,COC(=O)c1oc2ccccc2c1NC(=O)c1ccccc1O,16.2%
10,COc1ccc(OCCSc2nc(N)cc(N)n2)cc1,-5.65%
11,O=[N+]([O-])c1cc(NS(=O)(=O)c2ccc(Cl)nc2)ccc1Cl,-0.66%
12,CC1C(=O)CC(c2ccc([N+](=O)[O-])cc2)NC1c1ccc([N+](=O)[O-])cc1.Cl (stereo not drawn),-51%
13,COc1cccc(C2CCCN2Cc2nc(CC3CC3)no2)c1 (stereo not drawn),14.5%
14,Cc1nc2sccn2c(=O)c1S(=O)(=O)NCc1ccccc1,9.92%
15,O=C(c1ccc(OC2CCN(Cc3ccc(C(F)(F)F)cc3)CC2)cc1)N1CCCCC1,6.84%
16,COc1ccc(CCNC(=O)CSc2nc3c(c(=O)n(C)c(=O)n3C)n2C(C)C)cc1OC,-14.5%
17,COc1ccc(OCc2cc(C(=O)N(C)CC3CCCCO3)no2)c(Cl)c1 (stereo not drawn),-1.77%
18,CCOc1ccc(NC(=O)CCNC(=O)Cn2cnc3ccccc3c2=O)cc1,18.9%
19,COCCCn1c(=NC(=O)c2ccccc2)c(C#N)cc2c(=O)n3cccc(C)c3nc21,-49%
20,Cc1ccc2nc(C)cc(N/N=C/c3ccc(F)cc3)c2c1,0.285%
21,CCc1nnc(NC(=O)C2COc3ccccc3O2)s1 (stereo not drawn),2.41%
22,O=C(Nc1ccc(Nc2ccccc2)cc1)C(Cl)(Cl)Cl,7.95%
23,O=C(CCN1C(=O)C2C3CCC(C3)C2C1=O)Nc1cccc(Cl)c1 (stereo not drawn),4.67%

row,Compound,"hERG current change (%, negative = inhibition) at 1uM"
1,OCC1(CCc2ccccc2)CCN(Cc2cc(F)ccc2-n2cccn2)CC1,-85.3%
2,Cc1ccc2c(c1)NC(=O)C(CC(=O)NCCCN1CCCC1)O2 (stereo not drawn),12.4%
3,O=C(N/C(=C\c1ccc([N+](=O)[O-])cc1)C(=O)N1CCCCC1)c1ccc(Br)o1,-53.4%
4,Cc1ccc(CN2C(=O)CSC2c2ccc(F)cc2)cc1 (stereo not drawn),12.2%
5,Cc1sc(-n2c(C)cc(C=C3C(=O)NC(=O)NC3=O)c2C)c(C#N)c1C,11.2%
6,Cc1cccc(-n2c(C)nc3cc(C(=O)N4CCC5(CC4)OCCO5)ccc32)c1,-14.2%
7,CC(Nc1ccc(F)cc1)=[N+](C)CCNS(=O)(=O)c1ccc(Cl)cc1.[I-],-45.1%
8,CCC[C@H](CN[C@@H](CNC)[C@H](C)CC)NCCc1cc(C(F)(F)F)cc(C(F)(F)F)c1,0.0872%
9,CCOc1ccc(NC(=S)NCCCN2CCN(c3ccc(OC)cc3)CC2)cc1,-29.3%
10,CC(C)c1ccccc1OS(N)(=O)=O,4.02%
11,O=C(C[n+]1cc(-c2ccc(Cl)cc2)n2c1CCCCC2)c1ccccc1.[Br-],-2.53%
12,O=C(NCCc1ccccc1)c1cnc2ccccn2c1=O,8.72%
13,COCCCNC(=O)CCc1nc2cccnc2n1Cc1ccccc1,-11.9%
14,CCN1CCCC1Cn1cnc2c([nH]c3ccc(Cl)cc32)c1=O (stereo not drawn),-69.4%
15,COc1ccc(-c2csc(N(CCCN(C)C)C(=O)c3ccc(C)cc3)n2)cc1.Cl,-17.2%
16,Cc1ccc2c(CC(=O)NCC3(N4CCOCC4)CCCCC3)coc2c1C,-5.15%
17,O=C1CC2(CCN(C(=O)c3ccccc3F)CC2)Oc2ccccc21,-47.9%
18,COc1ccc(CCNc2nc(-c3cccnc3)cs2)cc1OC,23.6%
19,CCn1cc(C(=O)NCCCN2CC(C)CC(C)C2)c(=O)c2cc(S(=O)(=O)N(C)C3CCCCC3)ccc21 (stereo not drawn),-91.4%
20,O=C(CN1CCN(S(=O)(=O)N2CCCCC2)CC1)Nc1ccc(Br)cc1,2.87%
21,CC(=O)c1ccc(S(=O)(=O)Nc2ccccc2C(=O)NC2CC2)cc1,9.72%
22,CCOc1ccc(CN2CCN(Cc3cccn3-c3nccs3)CC2CCO)cc1 (stereo not drawn),-84%
23,COc1ccc(N2CCN(c3cc(C)nc4ccc(OC)cc34)CC2)cc1,-31%

row,Compound,"hERG current change (%, negative = inhibition) at 1uM"
1,S=c1[nH]nc(-c2ccc(Cl)cc2)n1-c1ccc2c(c1)OCCO2,7.4%
2,Cc1ccccc1C(=O)c1cccn1CC(=O)NCCCN1CC(C)CC(C)C1 (stereo not drawn),-59%
3,O=C(CCC(F)(F)F)N1CCCC(CO)(CCc2ccccc2)C1 (stereo not drawn),-3.42%
4,CCCc1ccc(-c2c(C)sc(N)c2C#N)cc1,16.9%
5,CCOC(=O)C1(CCCc2ccccc2)CCN(C2CCC2)CC1,-57.1%
6,Cc1cc(=O)[nH]c(N/N=C/c2c(C)nn(-c3ccc(F)cc3)c2Cl)n1,-3.02%
7,O=C(CSc1cccc[n+]1[O-])C12CC3CC(CC(C3)C1)C2,6.16%
8,O=C(O)CCn1nnc(-c2ccccc2)n1,10.7%
9,N#Cc1c(-c2ccccc2)cc(-c2ccc3c(c2)OCO3)[nH]c1=O,11%
10,O=C(N/N=C/c1cc2c(cc1[N+](=O)[O-])OCO2)c1ccccn1,10.1%
11,O=C1N[C@@H](Cc2cn(S(=O)(=O)c3c(F)c(F)c(F)c(F)c3F)c3ccccc23)C(=O)N[C@H]1Cc1ccccc1,10.7%
12,CN(CC1CCCN(CCc2ccccc2F)C1)C(=O)c1ccoc1 (stereo not drawn),-25.9%
13,O=C(NCc1ccco1)C1CCN(c2ccc(S(=O)(=O)N3CCOCC3)cc2[N+](=O)[O-])CC1,-51.5%
14,CC12CCC(=O)N1C(C(=O)OCC(=O)Nc1cc(S(=O)(=O)N3CCCCC3)ccc1Cl)CS2 (stereo not drawn),11.1%
15,OCC1(CCCc2ccccc2)CCN(Cc2cc(F)ccc2F)CC1,-6.63%
16,COc1ccc(CNc2nc3c(c(=O)n(Cc4ccc(Br)cc4)c(=O)n3C)n2C)cc1,-10.5%
17,CCN(CCCNC(=O)Cn1ncc2c([nH]c3ccccc32)c1=O)Cc1ccccc1,-2.84%
18,CC(C)c1cc(C(=O)N2CCCC(N3CCN(c4ccccc4F)CC3)C2)nc(N)n1 (stereo not drawn),10.1%
19,CC1=C(C(N)=O)C(c2ccc(Br)cc2)n2nc(CCCO)nc2N1 (stereo not drawn),13.1%
20,CCCC(=O)Nc1c2c(nn1-c1cccc(C)c1C)CS(=O)(=O)C2,4.62%
21,COc1ccc(-c2cc(C)no2)cc1S(=O)(=O)N(C)c1ccc(C)c(C)c1,9.2%
